Measured values reported in PubChem BioAssay (Tox21).
Records with an inconclusive call do not appear. Calls of active or inactive are those of the source. Unless noted, calls come from the whole dose curve; as a rule, active = well fitted curve in the direction sought with a large enough effect in the repeat runs; inconclusive = weak or mixed curves; inactive = no such curve, though single readings can be large; an effect the other way counts as inactive or inconclusive.

Test system: not listed separately
Assay: qHTS assay to identify small molecule agonists of the estrogen receptor beta (ER-beta) signaling pathway - cell viability counter screen (AID 1259380); note: nearly all actives have a fitted effect of over 30% in size; note: potency is the fitted concentration of half-maximal effect
Settings: ER-beta-bla HEK293T viability, CellTiter-Glo luminescence, 16 h; series mostly up to 92.4 µM; activity change, negative = cytotoxicity: at the top concentration
Summary of the method: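 ER-beta-UAS-bla HEK293T cells in medium with 2% charcoal-stripped FBS were preincubated 6 hr at 37C, dosed with compound in DMSO for 16 hr, then after the bla read, CellTiter-Glo was added for 30 min at room temperature; luminescence recorded.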
% is set by controls: 0 for no effect and ±100 for the full control effect.

Compound	activity change, negative = cytotoxicity	Potency
Oc1ccc(CCNCCCCCCNCCc2ccccc2)cc1O	-9.26% [at 42.5 µM] (inactive)	
Cc1cc(C)n(CO)n1	0.0338% (inactive)	
O=c1c2ccccc2oc2ccccc12	-3.23% (inactive)	
CCCCCCCCCCCCCCCCCCCl	2.61% [at 8.39 µM] (inactive)	
CC(=O)Nc1cccc(N)c1	-8.82% (inactive)	
Cc1ccc(NC=O)c(C)c1	4.63% (inactive)	
Clc1nc2ccccc2nc1Cl	-0.451% (inactive)	
CC(=O)Oc1cccc2c1C(=O)c1c(OC(C)=O)cc(C(=O)O)cc1C2=O	0.989% [at 42.5 µM] (inactive)	
CC(=O)c1ccc(Cl)c(Cl)c1Cl	-3.73% (inactive)	
CCCc1nc(C)c2c(=O)[nH]c(-c3cc(S(=O)(=O)N4CCN(CC)CC4)ccc3OCC)nn12	-13.8% [at 42.5 µM] (inactive)	
CC(C)(Cc1c[nH]c2ccccc12)NCC(O)COc1ccccc1C#N (stereo not given)		29.8 µM (active)
Cc1nc2sccn2c(=O)c1CCN1CCC(=C(c2ccc(F)cc2)c2ccc(F)cc2)CC1		13.3 µM (active)
O=C(c1ccco1)N1CCNCC1	2.37% [at 42.5 µM] (inactive)	
CC(COc1ccccc1)NC(C)C(O)c1ccc(O)cc1 (stereo not given)	-23.2% [at 42.5 µM] (inactive)	
CCOc1ccccc1O	11.1% (inactive)	
CCC(CC)C(=O)O	1.33% (inactive)	
CCCCCCC/C=C/C=O	-7.47% (inactive)	
CC/C=C/CCO	-15.1% (inactive)	
COc1ccc(C(=O)Nc2ccccc2)cc1[N+](=O)[O-]		30.9 µM (active)
O=C(Nc1ccc2c(c1)Cc1ccccc1-2)C(F)(F)F	-10.6% (inactive)	
O=c1[nH]nc(-c2ccc([N+](=O)[O-])o2)o1	-13.4% (inactive)	
OCCOc1cccc(OCCO)c1	4.69% (inactive)	
CC1=C(C)C(=O)C(CCCCC#CCCCC#CCO)=C(C)C1=O		18.8 µM (active)

Target: Androgen receptor (Homo sapiens) (UniProt P10275)
Sequence (P10275 whole entry, looked up): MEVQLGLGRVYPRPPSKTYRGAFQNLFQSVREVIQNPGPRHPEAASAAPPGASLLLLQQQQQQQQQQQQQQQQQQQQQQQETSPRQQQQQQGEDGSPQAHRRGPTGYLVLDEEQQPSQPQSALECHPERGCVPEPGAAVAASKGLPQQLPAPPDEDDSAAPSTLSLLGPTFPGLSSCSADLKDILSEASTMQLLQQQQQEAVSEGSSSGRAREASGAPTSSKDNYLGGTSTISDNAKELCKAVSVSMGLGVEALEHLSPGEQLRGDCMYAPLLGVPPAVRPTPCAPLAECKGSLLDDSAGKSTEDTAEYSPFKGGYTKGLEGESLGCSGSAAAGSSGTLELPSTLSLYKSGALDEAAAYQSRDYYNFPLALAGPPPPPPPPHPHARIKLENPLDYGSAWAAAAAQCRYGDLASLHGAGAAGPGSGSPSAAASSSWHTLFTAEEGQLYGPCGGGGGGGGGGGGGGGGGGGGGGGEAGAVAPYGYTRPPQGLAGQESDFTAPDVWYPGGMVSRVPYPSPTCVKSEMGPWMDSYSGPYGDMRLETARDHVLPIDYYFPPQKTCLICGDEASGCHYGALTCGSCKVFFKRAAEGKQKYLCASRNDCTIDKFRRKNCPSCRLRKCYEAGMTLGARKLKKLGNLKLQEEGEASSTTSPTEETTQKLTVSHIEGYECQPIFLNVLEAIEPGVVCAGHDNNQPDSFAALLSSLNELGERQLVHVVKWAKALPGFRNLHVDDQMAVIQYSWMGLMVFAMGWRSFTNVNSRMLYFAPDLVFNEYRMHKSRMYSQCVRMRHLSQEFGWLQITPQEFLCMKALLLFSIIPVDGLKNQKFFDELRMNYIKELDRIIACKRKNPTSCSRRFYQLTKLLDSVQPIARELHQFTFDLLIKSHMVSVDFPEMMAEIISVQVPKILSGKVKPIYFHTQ
Assay: qHTS assay to identify small molecule agonists of the androgen receptor (AR) signaling pathway in the presence of an antagonist (AID 1259381; calls by dose curve; note: nearly all actives have a fitted effect of over 15% in size)
Settings: MDA-kb2 MMTV-luciferase, AR agonist + nilutamide, 16 h; series mostly up to 92.4 µM; activation: at the top concentration
Summary of the method: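 MDA-kb2 human breast carcinoma cells carrying an MMTV-luciferase reporter (AR- and GR-responsive) were treated with compounds at 15 concentrations plus 3.0uM final nilutamide for 16hr at 37C without CO2; luminescence was read after ONE-Glo addition.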

Compound	activation
CC(=O)Oc1cccc2c1C(=O)c1c(OC(C)=O)cc(C(=O)O)cc1C2=O	7% [at 42.5 µM] (inactive)
CCCc1nc(C)c2c(=O)[nH]c(-c3cc(S(=O)(=O)N4CCN(CC)CC4)ccc3OCC)nn12	0.0228% [at 42.5 µM] (inactive)
O=C(c1ccco1)N1CCNCC1	-0.625% [at 42.5 µM] (inactive)
O=S(=O)(O)c1cc(Cl)c(Cl)cc1Cl	-1.27% (inactive)
CC[C@H](NC(C)C)[C@H](O)c1ccc(O)c2[nH]c(=O)ccc12	0.216% [at 42.5 µM] (inactive)
OCCCO	-0.0192% (inactive)
CCOCCn1c(N2CCCN(C)CC2)nc2ccccc21	-0.0066% [at 42.5 µM] (inactive)

Test system: not listed separately
Assay: qHTS assay to identify small molecule antagonists of the estrogen receptor beta (ER-beta) signaling pathway - cell viability counter screen (AID 1259382); note: nearly all actives have a fitted effect of over 55% in size; note: potency is the fitted concentration of half-maximal effect;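 for activity change, negative = cytotoxicity: HEK293T cells carrying ER-beta-UAS-bla reporter stimulated with estradiol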
Settings: ER-beta-UAS-bla HEK293T viability, CellTiter-Glo luminescence, 16 h; series mostly up to 92.4 µM; activity change, negative = cytotoxicity: at the top concentration
Summary of the method: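 ER-beta-UAS-bla HEK293T cells (2,000/well, 2% charcoal-stripped FBS) were pre-incubated 6 hr at 37C, then given compound plus 1nM final 17-beta-estradiol for 16 hr. Viability was read in the same wells by CellTiter-Glo luminescence after 30 min at room temperature.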

Compound	activity change, negative = cytotoxicity	Potency
CO[C@@H]1[C@@H](O[C@@H]2O[C@H](C)[C@@H](O[C@H]3C[C@@](C)(O)[C@@H](O)[C@H](C)O3)[C@H](N(C)C)[C@H]2O)[C@@H](CC=O)C[C@@H](C)[C@@H](O[C@@H]2CC[C@H](N(C)C)[C@@H](C)O2)/C=C/C=C/C[C@@H](C)OC(=O)C[C@H]1OC(C)=O	-8.38% [at 42.5 µM] (inactive)	
C=C[Si](OCC)(OCC)OCC	-0.203% (inactive)	
Cc1cc(C)n(CO)n1	2.21% (inactive)	
O=c1c2ccccc2oc2ccccc12	4.25% (inactive)	
CCCCCCCCCCCCCCCCCCCl	-0.0396% [at 8.39 µM] (inactive)	
CC(=O)Nc1cccc(N)c1	-0.676% (inactive)	
Cc1ccc(NC=O)c(C)c1	4.23% (inactive)	
Clc1nc2ccccc2nc1Cl	6.93% (inactive)	
CC(=O)Oc1cccc2c1C(=O)c1c(OC(C)=O)cc(C(=O)O)cc1C2=O	-23.8% [at 42.5 µM] (inactive)	
CC(=O)c1ccc(Cl)c(Cl)c1Cl	0.959% (inactive)	
CCCc1nc(C)c2c(=O)[nH]c(-c3cc(S(=O)(=O)N4CCN(CC)CC4)ccc3OCC)nn12	-3.59% [at 42.5 µM] (inactive)	
CC(C)(Cc1c[nH]c2ccccc12)NCC(O)COc1ccccc1C#N (stereo not given)		26.6 µM (active)
CC(Cc1ccccc1)(NC(=O)CN)c1ccccc1 (stereo not given)	-10.3% [at 42.5 µM] (inactive)	
O=C(c1ccco1)N1CCNCC1	4.88% [at 42.5 µM] (inactive)	
CC(COc1ccccc1)NC(C)C(O)c1ccc(O)cc1 (stereo not given)	-18.3% [at 42.5 µM] (inactive)	
CCc1cnc(C(=O)O)c(C(=O)O)c1	4.3% (inactive)	
CCOc1ccccc1O	13.1% (inactive)	
O=C(N[C@@H](Cc1ccccc1)[C@@H](O)C(=O)N1C[C@@H](O)[C@@H](O)C1)c1cc2cc(Cl)ccc2[nH]1	-19.4% (inactive)	

Compound	activity change, negative = cytotoxicity	Potency
CCC(CC)C(=O)O	4.78% (inactive)	
CC[C@H](NC(C)C)[C@H](O)c1ccc(O)c2[nH]c(=O)ccc12	2.29% [at 42.5 µM] (inactive)	
CCCCCCC/C=C/C=O	-13.2% (inactive)	
OCCCO	1.67% (inactive)	
CC/C=C/CCO	-25.8% (inactive)	
COc1cccc([C@H](O)C2CCN(CCc3ccc(F)cc3)CC2)c1OC	-11.4% (inactive)	
N#Cc1ccc(CC(=O)c2cccc(C(F)(F)F)c2)cc1	-9.69% (inactive)	
C[C@]12CCC(=O)C=C1[C@@H]1C[C@@H]1[C@H]1[C@@H]3[C@@H]4C[C@@H]4[C@@]4(CCC(=O)O4)[C@@]3(C)CC[C@@H]12	-8.74% [at 42.5 µM] (inactive)	
COc1ccc(C(=O)Nc2ccccc2)cc1[N+](=O)[O-]	-26.5% (inactive)	
O=C(Cl)c1cc(Cl)cc(Cl)c1	6.36% (inactive)	
O=C(Nc1ccc2c(c1)Cc1ccccc1-2)C(F)(F)F	-8.7% (inactive)	
O=c1[nH]nc(-c2ccc([N+](=O)[O-])o2)o1	-15.2% (inactive)	
COc1ccnc2c1CCCCC2S(=O)c1nc2ccccc2[nH]1 (stereo not given)	-15.4% [at 42.5 µM] (inactive)	
CCOCCn1c(N2CCCN(C)CC2)nc2ccccc21	4.37% [at 42.5 µM] (inactive)	
OCCOc1cccc(OCCO)c1	0.546% (inactive)	
CC1=C(C)C(=O)C(CCCCC#CCCCC#CCO)=C(C)C1=O		26.6 µM (active)
C(/C=C/C=C/Nc1ccccc1)=Nc1ccccc1	-0.5% (inactive)	
